Inconclusive results are not listed. The source made the active and inactive calls. Rule for the calls: active = hit-call score of the fitted dose curve at least 0.9, where 1 is the maximum; inconclusive = response in the unintended direction; inactive = score below 0.9.

Cytochrome P450 2C19 (Homo sapiens), sequence (P33261 whole entry, looked up): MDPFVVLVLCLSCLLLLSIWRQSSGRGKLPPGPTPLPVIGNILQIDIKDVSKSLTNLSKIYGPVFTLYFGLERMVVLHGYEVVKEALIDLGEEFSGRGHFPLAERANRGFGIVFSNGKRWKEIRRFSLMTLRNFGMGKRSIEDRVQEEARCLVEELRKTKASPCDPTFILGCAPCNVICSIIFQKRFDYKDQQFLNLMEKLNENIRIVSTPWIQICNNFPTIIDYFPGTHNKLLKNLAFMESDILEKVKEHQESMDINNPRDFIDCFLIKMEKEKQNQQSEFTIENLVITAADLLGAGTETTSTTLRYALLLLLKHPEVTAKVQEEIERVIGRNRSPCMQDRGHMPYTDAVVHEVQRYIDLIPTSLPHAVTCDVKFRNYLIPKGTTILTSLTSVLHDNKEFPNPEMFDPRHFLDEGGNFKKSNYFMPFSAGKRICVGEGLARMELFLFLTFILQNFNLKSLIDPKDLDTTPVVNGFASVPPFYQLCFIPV

Read-out in this experiment: Cytochrome P450 2C19 (Homo sapiens) (UniProt P33261)
Kind of experiment: CLD_CYP2C19_24hr: CellzDirect (CLD) Gene Expression Assay for xenobiotic metabolism (CYP2C19) at 24 hours (AID 2283687).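 Note: activity means mRNA induction above DMSO vehicle baseline.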 As for the experimental part:
CLD_24hr is a cell-based, multiplexed-readout assay that uses hepatocyte, a human liver primary cell, with measurements taken at 24 hours after chemical dosing in a 96-well plate.CLD_CYP2C19_24hr is one of 16 assay component(s) measured or calculated from the CLD_24hr assay. It is designed to make measurements of mRNA induction, a form of inducible reporter, as detected with chemiluminescence signals by Quantitative Nuclease Protection Assay (qNPA) technology.Data from the assay component CLD_CYP2C19_24hr was analyzed at the endpoint, CLD_CYP2C19_24hr, in the positive analysis fitting direction relative to DMSO as the negative control and baseline of activity. Using a type of inducible reporter, gain-of-signal activity can be used to understand changes in the reporter gene as they relate to the gene CYP2C19. Furthermore, this assay endpoint can be referred to as a primary readout. To generalize the intended target to other relatable targets, this assay endpoint is annotated to the cyp intended target family, where subfamily is xenobiotic metabolism.
Human hepatocyte cultures were treated daily for two consecutive days with fresh dosing solutions containing appropriate concentrations of the 320 ToxCast chemicals (chemical identities were blinded to CellzDirect and other ToxCast collaborators), vehicle control (0.2% DMSO), and positive control inducers as summarized in Table 1. Due to the large number of treatment groups and chemicals examined, the ToxCast chemicals were divided into two groups (spanning two independent cultures of hepatocytes from separate donor preparations (Hu778: ToxCast plates 1 and 2; Hu776: ToxCast plates 3 and 4). Each preparation of human hepatocyte cultures was treated with respective vehicle control, medium only control, set of six positive controls/reference chemicals for the five hepatic receptor pathways, and a subset of eight of the ToxCast chemicals (indoxacarb, pyrithiobac-sodium, norflurazon, cyhalofop-butyl, methomyl, thiram, acetochlor, and propiconazole). These replicate data, coupled with internal replicates designed within the blinded ToxCast chemical library, provided additional data to evaluate interindividual differences between hepatocyte preparations and their potential impact on chemical profiles.Cell morphology and integrity were evaluated using phase-contrast microscopy as an indicator of hepatocyte cell health (Tyson & Green, 1987). Cultures for each treatment group (i.e., media, vehicle [0.2% DMSO], positive control inducers [multiple concentrations], and the ToxCast chemicals [multiple concentrations]) were observed and cell morphology was assessed relative to vehicle control cultures at each harvest time point (0, 6, 24, or 48 h). […] Images were evaluated at the conclusion of the study to assess changes in cell integrity and account for the effects of chemical exposure on uncharacteristic changes in concentration-dependent gene expression profiles. The results from these determinations of apparent cytotoxicity were annotated (yes/no) alongside the corresponding qNPA data for reference.At the conclusion of each treatment period, hepatocyte cultures (96-well) were washed with 1 volume of HBSS, lysed by addition of 25 ul ArrayPlate lysis buffer (HTG, Tucson, AZ), and 70 ul/well of Denaturation Oil, denatured by incubation at 95C for 10 min, and frozen at approximately -70C until analysis by nuclease protection assay (qNPA) (Roberts et al., 2007). For qNPA analysis, cell lysates were thawed at 50C for approximately 30 min, qNPA probes were added, and samples were incubated at 95C for 10 min to begin the detection process by denaturing the target RNA, dissociating the duplexes and secondary structure hybridization. At the conclusion of the hybridization period, S1 nuclease reagent was added to each sample to digest all nonprotected nucleotides at 50C for 60-90 min. […]
In the case of `CCCOC(=O)c1ccc(C(=O)OCCC)nc1`, the outcome was inactive.

In the case of `COc1nc(C)nc(NC(=O)NS(=O)(=O)c2ccccc2OCCCl)n1`, the outcome was inactive.

Take `CCOC(=O)C(C)Oc1ccc(Oc2nc3ccc(Cl)cc3o2)cc1` (centres undefined): the result was inactive.

On to `Oc1ccc(C(c2ccc(O)cc2)C(Cl)(Cl)Cl)cc1`, for which the compound was classed as inactive.

As for `S=C(S)NCCNC(=S)S.[Mn+2].[S-]C([S-])=NCCN=C([S-])[S-].[Zn+2]`, the compound was called inactive.

Take `CCSC(=O)N(CC(C)C)CC(C)C`: the outcome was inactive.

On to `COC(=O)c1ccccc1S(=O)(=O)NC(=O)Nc1nc(OC(F)F)cc(OC(F)F)n1`, for which the outcome was inactive.

Consider `CCC(C)OC(=O)N1CCCCC1CCO` (centres undefined), for which the result was inactive.

Regarding `COC(=O)c1ccc(I)cc1S(=O)(=O)NC(=O)Nc1nc(C)nc(OC)n1`, the compound was classed as inactive.

Turning to `Cc1nn(C)c(Oc2ccccc2)c1C=NOCc1ccc(C(=O)OC(C)(C)C)cc1`, the call was inactive.

As for `CCOC(=O)NCCOc1ccc(Oc2ccccc2)cc1`, the call was inactive.

Take `CCCN(CCC)C(=O)SCC`: the compound was called inactive.

For `CC1(C)C(C=C(Cl)Cl)C1C(=O)OCc1cccc(Oc2ccccc2)c1` (centres undefined), the result was inactive.

`CSC(=O)c1cccc2nnsc12`: the outcome was inactive.

For the compound `COC(=O)c1ccc(CNS(C)(=O)=O)cc1S(=O)(=O)NC(=O)Nc1nc(OC)cc(OC)n1`, the compound was called inactive.

Take `c1ccc(Nc2ccccc2)cc1`: the call was inactive.

For the compound `COc1c(Cl)ccc(Cl)c1C(=O)O`, the result was inactive.

Regarding `CCCCOC(=O)C(C)Oc1ccc(Oc2ccc(C(F)(F)F)cn2)cc1` (centres undefined), the outcome was inactive.

For the compound `C#CCOC(=O)[C@@H](C)Oc1ccc(Oc2ncc(Cl)cc2F)cc1`, the call was inactive.

As for `CC(C)(c1ccc(O)cc1)c1ccc(O)cc1`, the outcome was inactive.

On to `CCOC(=O)COc1cc(-n2ncc(C(F)(F)F)c(C)c2=O)c(F)cc1Cl`, for which the result was inactive.

`CCN(CC)C(=O)c1cccc(C)c1`: the compound was called inactive.

Take `COC(=O)CSc1cc(N=c2sc(=O)n3n2CCCC3)c(F)cc1Cl`: the compound was classed as inactive.

As for `COC(=O)c1ccccc1C(=O)O`, the compound was called inactive.

Values taken from PubChem BioAssay (EPA / NIEHS).
